# Test results published in PubChem BioAssay (NCI).
# The panel holds about 83,000 compounds, 20% with a hit somewhere; the sample as a whole holds those more often.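 Negative percent growth values reflect cell death: -40 means 40% of the cells present at the start died, and -100 means all died.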 Activity calls are given as the source filed them.
# Tested on: OVCAR-3 ovarian
# Experiment: NCI-60 one-dose screen, 48 h (100 = growth as untreated, 0 = no growth, -100 = all killed)
# Settings: 10 µM unless noted
# Experimental: Growth inhibition of the OVCAR-3 human tumor cell line is measured as a screen for anti-cancer activity. Cells are grown in 96 well plates and exposed to the test compound for 48 hours. Compounds are tested at a single concentration, which is 10^-5 M for most compounds. The reported endpoint is percent growth (GI% or GIPRCNT), where numbers from 0 - 100% represent growth inhibition, and numbers from -100% - 0 represent cell death. For example, a value of 40 represents 60% growth inhibition. A value of 0 means no net growth occurred over the course of the experiment. A value of -40 indicates 40% of cells at the beginning of the experiment died by the end of the experiment. A value of -100 means all cells are dead at the end of the experiment.
# NCI-60 Human Tumor Cell Lines Screen was performed using the standard one-dose NCI protocol, which is described in more detail at https://dtp.cancer.gov/discovery_development/nci-60/default.htm.
# Compounds with GIPRCNT values below 10 were considered active. Activity score was based on GIPRCNT using the following formula: […]
# Score is 0 for GIPRCNT values of 100 or above, 50 for GIPRCNT values of 0, and 100 for GIPRCNT values of -100.
row,SMILES,growth
1,Clc1ccc2c(c1)C[C@H]1C[C@@H](c3cccs3)N2O1,114% (inactive)
2,Cc1nn2c(-c3nc4ccc(Cl)cc4[nH]3)c(-c3ccc(F)cc3)nc2s1,110% (inactive)
3,Cc1c(C(=O)Nc2nc(-c3ccccc3)cs2)nnn1-c1cccc2ccccc12,71.8% [50 µM] (inactive)
4,Clc1ccc2c(N3CCN(c4ccnc(NC5CCCCC5)n4)CC3)ccnc2c1,53.4% (inactive)
5,CCC12CCC3c4ccc(O)cc4CCC3C1CC(O)C2O (stereo not given),95.4% (inactive)
6,COc1ccc(CSc2nc3cc(OC)c(OC)cc3c(=O)n2-c2ccc(Cl)cc2)cc1,103% (inactive)
7,O=C(NCc1ccc(F)cc1)C1CN(c2ccc(Cl)cc2)N(c2ccc(Cl)cc2)C1=O (stereo not given),9.08% (active)
8,O=C(Nc1ccc(Cl)c(Cl)c1)OCn1ncc2ccc([N+](=O)[O-])cc21,85.1% (inactive)
9,COC(=O)/C=C1/CCC2C3CCC4=CC(=O)C(Br)CC4(C)C3C(=O)CC12C (stereo not given),89.5% (inactive)
10,O=c1nc(NO)[nH]c(=O)n1Cc1ccc(F)cc1,112% (inactive)
11,COc1ccccc1-n1c(SCc2cc(OC)c(OC)c(OC)c2)nc2ccc(Cl)cc2c1=O,0.54% (active)
12,COC1(OC)C2(Cl)C=C(c3ccccc3)C1(Cl)C(Cl)=C2Cl (stereo not given),107% (inactive)
13,O=S(=O)(/N=C1C=C/C(=N\S(=O)(=O)c2ccccc2)c2ccccc2\1)c1ccccc1,101% (inactive)
14,Cn1c2ccc(Cl)cc2c2nn(C(=O)c3ccccc3)c(=O)nc21,111% (inactive)
15,CCCN(CCC)c1ccc(/C=C/c2ccc3cc(OCC)ccc3n2)cc1,132% (inactive)
16,Cc1c(C)n(CC(O)CNC2CCCCC2C)c2ccccc12 (stereo not given),-89.8% (active)
17,N#Cc1c(-c2cccc(F)c2)cc(-c2ccc(Br)s2)[nH]c1=O,39.5% (inactive)
18,COc1nc2c(cc1S(=O)(=O)c1ccccc1)CCc1c-2cnn1-c1ccccc1,88.9% (inactive)
19,COc1cc(-c2nc3ccccc3o2)cc(CN2CCN(c3ccccc3)CC2)c1O,63.7% (inactive)
20,N#Cc1c(O)c2c(c(O)c1C#N)C(=O)c1ccccc1C2=O,-9.86% (active)

row,SMILES,growth
1,CCN(C(=O)c1ccc2c3c(cccc13)C=C2)c1ccccc1,112% (inactive)
2,COc1ccc(/C=N/NC(=O)c2cnn(CC(O)Cc3ccccc3)c2N)cc1OC1CCCC1 (stereo not given),102% (inactive)
3,O=c1[nH]c(-c2ccccn2)nc2sc3c(c12)CCCCCC3,54.7% (inactive)
4,COc1ccc(OC)c(/C=C2\Oc3cc(O)ccc3C2=O)c1,95.8% (inactive)
5,COc1cc(/C=N/NC(=O)c2cnn3c2NC(c2ccccc2)C3)ccc1OC1CCCC1 (stereo not given),-32.9% (active)
6,COC(=O)c1c2c(c(C)[n+]([O-])c1C)C(=O)C=C(NCc1ccc(F)c(Cl)c1)C2=O,-41.4% (active)
7,O=c1c2c(=NCCN3CCCC3)cc3c(=O)n(CCCN4CCOCC4)c(=O)c4c(-c5ccc(CN6CCCC6)cc5)cc(c(O)n1CCCN1CCOCC1)c2c4-3,-22.5% (active)
8,O=C1CN2CCC1C/C2=C\c1ccnc2c(Cl)cccc12 (stereo not given),123% (inactive)
9,O=C(c1ccccc1)C(Br)C(Br)c1cccc([N+](=O)[O-])c1 (stereo not given),-23.4% (active)
10,c1ccc(-c2n(Cc3ccc4ccccc4n3)c3ccccc3[n+]2Cc2ccc3ccccc3n2)cc1,0.883% (active)
11,c1ccc2cc(-c3n(Cc4ccc5ccccc5n4)c4ccccc4[n+]3Cc3ccc4ccccc4n3)ccc2c1,-18.9% (active)
12,O=C(NCc1ccco1)C1CCN(S(=O)(=O)c2ccc(Cl)cc2)CC1,-64.7% (active)
13,COc1cc(/C=N/NC(=O)c2cnn3c2NC(c2ccccc2)C3)cc(OC)c1OC (stereo not given),10.4% (inactive)
14,CSc1nnc(-c2sc3nnc(-c4ccccc4)c(-c4ccccc4)c3c2O)o1,86.8% (inactive)
15,Cc1cc(O)cc2c1[C@H]1CC[C@]3(C)[C@@H](O)CC[C@H]3[C@@H]1C=C2,108% (inactive)
16,CCN1CCN(c2ccc(Nc3ncc4ccc5ncn(C(C)C)c5c4n3)nc2)CC1,-28.2% (active)
17,Cc1cccc2c(=O)c3c(sc12)c(NCCCN)nc1ccccc13,39.4% (inactive)
18,Brc1ccc(SCN(CSc2ccc(Br)cc2)Cc2ccccc2)cc1,91.6% (inactive)
19,COc1ccc(/C=C/C(=O)N2CCC(O)CC2)cc1OC1CCCC1,111% (inactive)
20,COc1cc(/C=C/C(=O)CC(=O)/C=C/c2cc(Br)c(OC)c(OC)c2)cc(Br)c1OC,102% (inactive)
